From PubChem
BAZ2B block = BAZ2B (human) inhibition; 4.4% of 360,000 active; Potency, µM (series often up to 114 µM), for the others: top-dose activity change, negative = inhibition, most hits filed as inhibitors; AlphaScreen BAZ2B-H3K14Ac peptide displacement; AID 504333; also: % is scaled to controls: 0 for no effect and ±100 for the full control effect; nearly all actives have a fitted effect of over 60% in size
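AlphaScreen displacement: compounds (up to 110uM) incubated 30 min at room temperature with a preformed 50 nM BAZ2B/50 nM biotinylated H3K14Ac peptide complex in PBS pH 7.4 with Tween-20. Donor and acceptor beads at 10 ug/mL final added, 20 min light-protected before reading.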
PLK1 PBD inh = inhibitors of human PLK1 polo-box domain binding | P53350 | Plk1 PBD binding of FITC phosphopeptide, fluorescence polarization | Potency, µM, for the others: max response, negative = inhibition, actives largely listed as inhibitors | 2.8% of 360,000 active | AID 720504; also: series mostly up to about 57 µM; % is scaled to controls: 0 for no effect and ±100 for the full control effect; nearly all actives have a fitted effect of over 65% in size
Sfp PPTase inh = blocks B. subtilis Sfp PPTase activity | Q9F4F7 | Biochemical Sfp PPTase activity, qHTS | Potency, µM, for inactives: largest response in the series, negative = inhibition, hits mostly inhibitors | 3.5% of 310,000 active;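 also: the enzyme is Sfp with the accession as filed and its product quenches rhodamine fluorescence; 0% = enzyme reaction without inhibitor and -100% = no enzyme wells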
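Fluorescence-quenching assay: 15 nM Sfp-PPTase preincubated 15 min at room temperature with compound, then 5 uM rhodamine-CoA and 12.5 uM BHQ-2-labelled YbbR peptide added. Fluorescence (ex 525/em 598 nm) read at start and after 30 min; difference gives rate.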
HP1b chromo inh = blocks HP1-beta chromodomain binding to methylated histone tails; Potency, µM (titrated, usually from 114 µM), for inactives: top-dose activity change, negative = inhibition, actives largely listed as inhibitors; AID 540317; P83916; 0.56% of 390,000 active; AlphaScreen HP1-beta / biotin-H3K9me3 peptide binding; also: nearly all actives have a fitted effect of over 70% in size
Target sequence (P83916 whole entry, looked up): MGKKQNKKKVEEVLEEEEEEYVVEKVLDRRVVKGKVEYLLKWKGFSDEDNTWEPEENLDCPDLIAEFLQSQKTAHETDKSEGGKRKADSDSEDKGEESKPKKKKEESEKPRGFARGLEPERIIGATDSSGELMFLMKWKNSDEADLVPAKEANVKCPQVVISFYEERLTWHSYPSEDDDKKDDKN
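HP1-beta protein (50 nM final) preincubated 30 min at room temperature with biotinylated H3(1-18)K9me3 peptide (50 nM) in PBS pH 7.4, 0.01% Tween-20, then compound added for 30 min. AlphaScreen streptavidin donor/nickel chelate acceptor beads (10 ug/mL final), 30 min dark, luminescence read.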
G9a inh = inhibitors of human histone lysine methyltransferase G9a | Potency, µM (top dose mostly 102 µM), for inactives: top-dose activity, negative = inhibition, hits mostly inhibitors | G9a H3K9 monomethylation, AlphaScreen, 2 h | Q96KQ7 | 8.8% of 350,000 active; also: % is scaled to controls: 0 for no effect and ±100 for the full control effect; nearly all actives have a fitted effect of over 75% in size
Target sequence (Q96KQ7 913-1193 limits assumed): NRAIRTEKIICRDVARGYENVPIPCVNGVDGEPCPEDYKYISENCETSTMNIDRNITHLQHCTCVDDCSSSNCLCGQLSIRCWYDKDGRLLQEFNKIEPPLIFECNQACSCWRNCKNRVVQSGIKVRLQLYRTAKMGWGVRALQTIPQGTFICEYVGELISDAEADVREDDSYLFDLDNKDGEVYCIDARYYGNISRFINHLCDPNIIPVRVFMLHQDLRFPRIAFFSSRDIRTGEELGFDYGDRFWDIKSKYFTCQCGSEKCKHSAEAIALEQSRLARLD
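Enzyme 20 nM + cpd, 15 min RT; add b-H3K9 pep 500 nM / SAM 20 uM; 2 h RT; anti-H3K9me1 Ab 0.5 ug/mL + SA donor / anti-rabbit acceptor beads 20 ug/mL each, 10 min; AlphaScreen read.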
JMJD2A Tudor = inhibitors of human JMJD2A Tudor domain; O75164; AlphaScreen JMJD2A-Tudor / H3K4me3 peptide binding; Potency, µM (titrated, usually from 114 µM), for the others: at the top dose activity change, negative = inhibition, actives largely listed as inhibitors; 4.4% of 390,000 active; AID 504339; also: % is scaled to controls: 0 for no effect and ±100 for the full control effect; nearly all actives have a fitted effect of over 50% in size
Numbers without * were called inactive; ? = inconclusive; / = not tested or not shown; ! = not active in a repeat; [ ] = remark or other dose. Only some compounds are listed: those with a hit (about 12% of all), similar ones and a draw of the others. Calls follow the shape of the dose curve; as a rule, active = well fitted curve in the direction sought with a large enough effect; inconclusive = small, poorly fitted or top-dose-only effect, or another doubt; inactive = no such curve, though single readings can be large; an effect the other way counts as inactive or inconclusive. Potency is read from the fitted curve at half-maximal effect.

SMILES	BAZ2B block	PLK1 PBD inh	Sfp PPTase inh	HP1b chromo inh	G9a inh	JMJD2A Tudor
O=C(C[N+]12CCC(CC1)C(CO)C2)c1ccc([N+](=O)[O-])cc1 (configuration not stated)	-13%	2%	5%	54%	35µM*	-7%
CNNC	/	/	11µM*	/	/	/
CCOC(=O)c1sc(/N=C/c2c(O)n(-c3cccc(C)c3)c(=O)[nH]c2=O)c(C#N)c1C	1%	19µM*	?	?	-20%[59 µM]	50µM*
CC(C)CC(NP(=O)(O)O[C@@H]1O[C@@H](C)[C@H](O)[C@@H](O)[C@H]1O)C(=O)NC(Cc1c[nH]c2ccccc12)C(=O)O (some centres not stated)	/	/	/	/	49%[59 µM]	/
CCOc1ccc(N2C(=O)/C(=C/c3ccco3)C(=O)NC2=S)cc1	28µM*	1.3µM*	35µM*	1.6µM*	16%[0.501 µM]	0.79µM*
Cn1cc(C(=O)C(=O)N[C@H]2CN3CCC2CC3)c2ccccc21	/	/	56µM*!	/	38%[59 µM]	/
CC(C)NC(=O)N1CCCC2(CCN(C(=O)Oc3ccccc3)CC2)C1	/	/	-1%	/	35%[12.7 µM]	/
CCOc1ccc2nc(N(CCN(CC)CC)C(=O)c3ccc([N+](=O)[O-])cc3)sc2c1	/	-8%	?	0%	14%	-19%
CCOC(=O)c1ccc(N2C(=O)c3n[nH]c(-c4cccs4)c3C2c2ccc(OC)cc2OC)cc1 (configuration not stated)	/	/	/	2%	-2%[59 µM]	?
CC(O)CN(CCN(CC(C)O)CC(C)O)CC(C)O (configuration not stated)	/	/	79µM*	/	8%[12.7 µM]	/
CC1CCC(NCC(O)c2ccccc2)CC1 (configuration not stated)	-3%	-2%	16%	37%	7%	-13%
Cc1ccccc1-n1c(O)c(/C=C2/C(c3ccccc3)=Nc3ccccc32)c(=O)[nH]c1=O	?	6.7µM*	-17%	?	?	?
CCCC1=Nc2cc(C(=O)NCCc3ccc(OC)cc3OC)ccc2Sc2ccccc21	79µM*	/	/	6%	-46%[59 µM]	-27%
O=C1NC(=S)NC(=O)C1=Cc1cccc2cc3ccccc3cc12	32µM*	0.75µM*	25µM*	8%	16µM*	-21%
O=C(O)CNC1c2ccccc2CSc2ccccc21 (configuration not stated)	/	?	/	5%	/	18µM*
FC(F)(F)c1ccc2c(c1)N(CCCN1CCN(CCCl)CC1)c1ccccc1S2	40µM*	-6%	50µM*	-16%	10µM*	16µM*
Clc1ccc(Cn2ccnc2)cn1	-7%	-23%	7%	13%	-25%	-24%
O=C1NC(=O)C(=CN2CCc3ccccc32)C(=O)N1	-3%	-6%	-29%	2%	13µM*	-18%
CCCCC/C=C\C/C=C\C/C=C\C/C=C\CCCC(=O)NC1CC1	/	/	-10%	/	69%[59 µM]	/
CN(C)[C@@H]1C(=O)C(C(N)=O)=C(O)[C@@]2(O)C(=O)C3=C(O)c4c(O)cccc4[C@@](C)(O)C3[C@H](O)C12 (some centres not stated)	6.3µM*	13µM*!	/	14µM*!	4.5µM*	3.2µM*
C[C@]12CC[C@H]3[C@@H](C[C@H](F)C4=CC(=O)CC[C@@]43C)[C@@H]1CC[C@@H]2O	/	/	-7%	/	19%[59 µM]	/
Cc1cc(C)cc(N2C(=O)NC(=O)/C(=C\c3cc(C)n(C)c3C)C2=O)c1	-6%	-16%	-8%	6%	?	-19%
CC(C)(O)[C@H]1O[C@@H]2CC[C@]3(C)[C@@]4(C)c5[nH]c6ccccc6c5C[C@@H]4CC[C@]3(O)C2=CC1=O	/	/	-20%	/	/	/
CC(C)COP(=O)(c1ccc(N(C)C)cc1)C(Nc1ccccc1)c1ccccc1 (configuration not stated)	?	-8%	-6%	48%	?	-35%[57.1 µM]
CCC(=O)Nc1nc2ccccc2n1CCN(C)C	?	-3%	-13%	-11%	32µM*	40µM*
SMILES	BAZ2B block	PLK1 PBD inh	Sfp PPTase inh	HP1b chromo inh	G9a inh	JMJD2A Tudor
COc1cc2c(cc1OC)[C@H](C)NCC2	/	/	15%	/	15%[21.5 µM]	/
Oc1cc[c]([Hg][Cl])cc1	/	/	0.056µM*	/	?	/
CC(=O)[C@@]1(O)CC[C@H]2C3CCC4=CC(=O)CC[C@]4(C)C3CC[C@@]21C (some centres not stated)	/	/	/	/	3%[12.7 µM]	/
C/C(=N\NC(N)=O)c1c(O)n(C)c(=O)n(C)c1=O	/	30µM*	56µM*	28%	?	40µM*
O=C(N/N=C/c1c(O)n(C2CCCCC2)c(=S)[nH]c1=O)c1ccccc1	-1%	?	26%	68%	?	79µM*
O=C1NC(=O)C2(Cc3ccccc3N3CCCC32)C(=O)N1c1cccc(Cl)c1 (configuration not stated)	10%	-17%	-11%	31%	32µM*	-32%
CCCN(CCC)[C@@H]1CCc2c(OC)cccc2[C@@H]1C	/	/	6%	/	15%[59 µM]	/
Cc1cccc(OCC(=O)N2CCN(Cc3ccc4c(c3)OCO4)CC2)c1	50µM*	-9%	-28%	?	10µM*	?
O=C1NC(=S)NC(=O)C12C(c1ccc(F)cc1)NC(=S)NC2c1ccc(F)cc1 (configuration not stated)	-11%	-25%	40µM*	25%	?	-22%
CC/C(=N\Nc1cccc2ccccc12)c1c(O)[nH]c(=O)[nH]c1=O	?	-9%	?	-14%	1.6µM*	79µM*
Cc1ccc(CN2CC3CC(C2)c2cccc(=O)n2C3)cc1 (configuration not stated)	-8%	-8%	13%	16%	-34%[12.7 µM]	-26%
O=C(CN1CCCCC1)c1ccccc1F	-12%	1%	16%	53%	25µM*	-6%
COC(=O)CCCCC1SCC(NC(=O)c2ccccc2)C1Cl (configuration not stated)	79µM*	-6%	0%	36%	-41%	-12%
O=C(Oc1ccccc1)N1CCC2(CC1)CN(C(c1ccccc1)c1ccccc1)C2	/	/	-17%	/	0%[12.7 µM]	/
CCOc1cccc(=NC2CCCCC2)c2c(C)n(C)c(C)c12	?	-3%	-6%	?	50µM*	?
Cc1ccc(NC(=O)Cn2cc(C(=O)c3ccccc3)c3ccccc32)cc1	-20%	/	/	38%	-8%[59 µM]	40µM*
COc1ccc(C(=O)Nc2nnc(S(=O)(=O)N(CC(C)C)c3ccc(C)cc3)s2)cc1OC	86%	/	/	103%	0%[59 µM]	55%
CC/C(=N\Nc1ccccc1)c1c(O)n(-c2ccc(OC)cc2)c(=O)[nH]c1=O	-20%	-1%	?	12%	40µM*	-14%
